A selection: hits, their analogues and other compounds. The true share with any hit is near 18%.
TDP1 cell CPT: DT40-hTDP1 cell growth loss with CPT; chicken DT40 Tdp1-/-;hTDP1 cells + 20 nM CPT, ATP luminescence, 48 h; Potency, µM (top dose mostly 46.2 µM), for inactives: at the top dose activity change, negative = growth inhibition, usual class: inhibitors; hit rate 12% among 420,000; AID 686979; further: nearly all actives have a fitted effect of over 55% in size
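Chicken DT40 Tdp1-/- cells complemented with human TDP1, 400 cells/well, exposed to compounds plus 20 nM camptothecin for at least 48 h at 37 C; viability read as ATP content by CellTiter-Glo luminescence.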
KAT2A inh: inhibitors of human GCN5L2 histone acetyltransferase. Q92830. hit rate 0.21% among 390,000. GCN5L2 HAT assay, ThioGlo1 CoA-SH fluorescence. AID 504327. Potency, µM (doses to about 58.9 µM), for the others: top-dose activity change, negative = inhibition, actives largely listed as inhibitors
Target sequence (Q92830 whole entry, looked up): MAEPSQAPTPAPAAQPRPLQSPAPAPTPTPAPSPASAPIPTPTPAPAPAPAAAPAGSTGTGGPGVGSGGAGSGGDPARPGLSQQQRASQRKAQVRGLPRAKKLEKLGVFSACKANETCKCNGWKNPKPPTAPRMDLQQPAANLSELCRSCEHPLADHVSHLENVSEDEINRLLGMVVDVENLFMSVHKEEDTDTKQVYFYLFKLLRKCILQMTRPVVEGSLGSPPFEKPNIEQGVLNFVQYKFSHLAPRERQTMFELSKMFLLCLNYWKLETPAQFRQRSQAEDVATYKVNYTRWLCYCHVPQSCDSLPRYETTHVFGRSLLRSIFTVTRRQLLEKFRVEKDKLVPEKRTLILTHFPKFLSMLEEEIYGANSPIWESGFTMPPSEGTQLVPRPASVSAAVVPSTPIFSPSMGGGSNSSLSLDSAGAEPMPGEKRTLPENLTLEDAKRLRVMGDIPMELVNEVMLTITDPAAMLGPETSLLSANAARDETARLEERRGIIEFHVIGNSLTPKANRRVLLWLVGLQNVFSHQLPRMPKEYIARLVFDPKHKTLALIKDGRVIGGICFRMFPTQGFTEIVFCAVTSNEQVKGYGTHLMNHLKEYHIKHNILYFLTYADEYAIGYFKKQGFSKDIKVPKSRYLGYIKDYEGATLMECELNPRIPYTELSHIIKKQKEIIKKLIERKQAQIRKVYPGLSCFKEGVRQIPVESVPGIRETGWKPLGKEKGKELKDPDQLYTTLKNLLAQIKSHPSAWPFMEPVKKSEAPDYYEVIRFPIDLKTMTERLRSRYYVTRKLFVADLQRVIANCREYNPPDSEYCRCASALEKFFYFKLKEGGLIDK
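Free CoA generated was detected with ThioGlo1 (50uM) fluorescence at Ex340nm/Em540nm, read immediately and after 20 min at room temperature. Enzyme, 20 nM in HEPES pH 7.5 buffer, saw compounds 15 min before adding 75uM H3(1-25) peptide and 70uM acetyl-CoA.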
TDP1 inh: blocks human tyrosyl-DNA phosphodiesterase 1. recombinant TDP1, AlphaScreen DNA substrate cleavage. Potency, µM (doses to about 130 µM), inactives show at the highest dose activity change, negative = inhibition, usual class: inhibitors. hit rate 0.28% among 350,000. AID 485290; further: nearly all actives have a fitted effect of over 40% in size
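Tdp1 1 nM final; 15 min RT w/ cpd; substrate 15 nM, 5 min; beads 10 ug/ml, 10 min; AlphaScreen read. Neg ctrl: no enzyme.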
VDR inh: blocks the human vitamin D receptor; P11473; VDR-SRC2-3 peptide fluorescence polarization, 2 h; Potency, µM, inactives show max response, negative = inhibition, actives largely listed as inhibitors; hit rate 0.93% among 400,000
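Signal is fluorescence polarization, reporting how far test compounds block the interaction of VDR with the SRC2-3 coregulator peptide after a 2 h room-temperature incubation.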
DT40 TDP1 no CPT: qHTS for Inhibitors of human tyrosyl-DNA phosphodiesterase 1 (TDP1): qHTS in cells in absence of CPT | DT40 Tdp1-/- hTDP1 cells, no CPT, ATP luminescence, 48 h | Potency, µM (series often up to 46.2 µM), for inactives: at the highest dose activity change, negative = growth inhibition, actives largely listed as inhibitors | hit rate 15% among 420,000; further: nearly all actives have a fitted effect of over 55% in size
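Chicken DT40 Tdp1-/- cells complemented with human TDP1, screened without camptothecin (DMSO vehicle only), 400 cells/well. Compounds pin-transferred, cells incubated at 37 °C for at least 48 hr. Growth read as ATP-dependent luminescence (CellTiter-Glo, 30 min at RT).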
PLK1 PBD block: inhibitors of human PLK1 polo-box domain binding | P53350 | Plk1 PBD binding of FITC phosphopeptide, fluorescence polarization | Potency, µM, without a hit: max response, negative = inhibition, most hits filed as inhibitors | hit rate 2.8% among 360,000 | AID 720504; further: series mostly up to about 57 µM; nearly all actives have a fitted effect of over 65% in size
Active calls of the source: *; u = inconclusive; x = no result given; ! = not active in a repeat; [ ] = remark or other dose. The call rests on the fitted dose curve; in most records, active means well fitted curve in the direction sought with a large enough effect; inconclusive means small, poorly fitted or top-dose-only effect, or another doubt; inactive means no such curve, though single readings can be large; an effect the other way counts as inactive or inconclusive. On the % scale 0 is the no-effect control and ±100 the full control effect; potency means the concentration at half of the fitted maximal effect.

SMILES	TDP1 cell CPT	KAT2A inh	TDP1 inh	VDR inh	DT40 TDP1 no CPT	PLK1 PBD block
COc1ccc(Cl)cc1NC(=O)CN1CCC(n2nnc3cc(C)ccc32)CC1	u	-13.5%	6.3%	9.1%	23.1µM*	-2.1%
CC(NC(=O)OCc1ccccc1)C(=O)NCC(=O)NC(Cc1ccc(OC(C)(C)C)cc1)C(=O)OC(C)(C)C (stereo unspecified)	20.6µM*	6.1%	3.5%	-15.8%	11.6µM*	8.8%
O=S(=O)(NCc1cccc(C(F)(F)F)c1)NCc1ccccc1F	-27.9%	-6.5%	-1.6%	10.0%	-16.6%	-3.4%
Cc1ccc2[nH]c(=O)c(CN(Cc3ccccc3)Cc3nnnn3Cc3ccccc3)cc2c1	u	x	2.3%	-16.1%	12.6µM*	x
CCOc1ccc(C(=O)CC(NCc2cccs2)C(=O)O)cc1 (stereo unspecified)	8.2µM*	-3.7%	-3.1%	25.1µM*	16.4µM*	-27.9%
Fc1ccc(NC(=S)N/N=C/c2ccc(F)c(F)c2)cc1	4.11µM*	-15.7%	2.7%	-6.1%	6.51µM*	5.7%
Cc1cc(SCC(=O)Nc2ccc(C(F)(F)F)cc2)nc(=O)[nH]1	-15.9%	-3.5%	0.0%	0.5%	-22.8%	x
CC(C)(C)n1nnnc1C(c1cc2cc3c(cc2[nH]c1=O)OCCO3)N1CCSCC1 (stereo unspecified)	-23.1%	-2.1%	2.9%	8.4%	-14.9%	0.5%
COc1ccccc1/C=C/C(=O)OCC(=O)NNC(=O)c1ccccc1	-25.1%	1.1%	0.6%	5.7%	18.4µM*	-5.8%
CCC(CO)Oc1cc(NCc2cccc(C)c2)c2ncn(C(C)C)c2c1 (stereo unspecified)	20.6µM*	-13.6%	4.4%	89.1µM*	u	-14.8%
COCCn1c(C)cc(C(=O)CSc2cc(C)c3ccc(OC)cc3n2)c1C	u	-8.1%	8.2%	5.5%	16.4µM*	u
Cc1cccc(-n2ncc3c2CCCC3NC(=O)C2(C(N)=O)CC2)c1C (stereo unspecified)	10.3µM*	-5.9%	3.2%	5.3%	u	-1.7%
O=C(O)CCCN1C(=O)C(=O)/C(=C(/O)c2ccc(Cl)cc2)C1c1ccccc1 (stereo unspecified)	-11.3%	-26.6%	2.7%	9.7%	5.8%	-30.4%
Cc1ccc(-c2nc3ccc(Br)cn3c2Cc2ccccc2)cc1	14.6µM*	x	x	x	u	-1.8%
O=C(NCCCN1CCOCC1)c1c(F)c(F)c(F)c(F)c1F	-4.4%	u	3.7%	1.1%	7.2%	-4.4%
CCOC(=O)C1=C(C)N=c2s/c(=C/c3ccc(OCC(=O)O)c(OC)c3)c(=O)n2C1c1ccc(Cl)cc1 (stereo unspecified)	3.3%	x	x	u	u	6.1%
O=C(Nc1cccc(S(=O)(=O)NC2=NCCC2)c1)c1cn(-c2ccccc2)nc1-c1ccc(F)cc1	3.66µM*	-11.8%	2.2%	13.8%	2.59µM*	-9.2%
CS(=O)(=O)N1N=C(c2ccccc2)CC1c1ccc2nccnc2c1 (stereo unspecified)	u	-0.4%	5.3%	16.5%	25.9µM*	-0.2%
Cc1ccc(-n2ccnc(NCc3cccs3)c2=O)cc1C	u	6.6%	7.9%	-1.7%	13µM*	x
Nc1nc2ccc(Cl)cc2cc1C(=O)NCCc1c[nH]c2ccccc12	8.2µM*	x	x	x	u	-3.3%
Cc1cc(C)cc(C(=O)N2CC(=O)Nc3ccc(C)cc3C2c2ccccc2)c1 (stereo unspecified)	u	-10.1%	3.1%[12.3 µM]	0.8%	u	x
[N-]=[N+]=NC[C@H](Cc1ccccc1)N1CC[C@@H](O)CCC1=O	1.9%	-5.3%	x	-29.3%	-3.8%	-5.7%
CCC1=NN(C(=O)c2cccc([N+](=O)[O-])c2)C(O)(c2ccc(C)cc2)C1 (stereo unspecified)	u	-14.6%	x	-21.4%	u	-10.0%
O=S(=O)(c1ccc(F)c(F)c1)N1CCN(S(=O)(=O)c2cccs2)CC1	10.2%	1.2%	0.2%	3.1%	-1.3%	-1.8%
COc1ccccc1-c1nc2cc(NC(=O)c3ccccc3Cl)ccc2o1	u	-3.2%	-0.4%[12.3 µM]	-14.6%	u	x
SMILES	TDP1 cell CPT	KAT2A inh	TDP1 inh	VDR inh	DT40 TDP1 no CPT	PLK1 PBD block
COc1ccc(Cl)c(-c2cc(C(=O)Nc3ccc(C)c(NS(C)(=O)=O)c3)[nH]n2)c1	u	x	x	x	u	3.6%
O=C(OCC(=O)N(Cc1ccccc1)Cc1ccccc1)c1ccccc1NCCO	u	-8.2%	0.2%	-1.5%	u	-0.8%
Cc1cc(-c2ccc(C(C)C)c(S(=O)(=O)N3CCOc4ccccc43)c2)on1	u	-10.3%	1.7%	19.4%	18.4µM*	-0.9%
Cn1nccc1/C=C(/C#N)S(=O)(=O)c1ccccc1	23.1µM*	-13.1%	6.5%	u	u	10.6µM*
C=CCOc1cccc(/C=N/NC(=O)CN2CCCCC2)c1	-2.1%	-0.1%	x	-23.2%	8.1%	1.8%
CCCN1CCN(CCCNC(=O)Cn2nc(C)n3c(cc4cc(F)ccc43)c2=O)CC1	-6.5%	-1.4%	4.1%	-13.8%	-2.4%	29.9µM*
CN(Cc1ccccc1C(F)(F)F)C(=O)C1CCC(=O)N(CC2CCCCC2)C1 (stereo unspecified)	-23.5%	x	x	x	-12.5%	-0.3%
CCc1ccc(-n2nc(C)c3c(C)cc(=O)n(CC(=O)Nc4ccc(C(C)=O)cc4)c32)cc1	u	-0.7%	8.4%	0.0%	9.2µM*	x
COc1ccc(NC(=S)N/N=C/c2ccc(F)cc2)cc1OC	u	-4.2%	2.5%	6.4%	u	-15.0%
CCCNC(=O)OC[C@@H]1O[C@H](CCO/N=C(\C)CCN2CCc3nc(CC)c(CC)cc3C2)C=C[C@@H]1Oc1ccc(OC)cc1	x	x	9.0%[21 µM]	x	x	x
CCCn1c2ccccc2c2nnc(SC(CC)C(=O)Nc3cc(C)on3)nc21 (stereo unspecified)	u	-3.0%	4.4%	-12.8%	29.1µM*	-6.2%
COC(=O)[C@@]12C[C@@H](CC(=O)N3CCCCC3)C(=O)N(Cc3cccc4ccccc34)C1=CCC(C)(C)C2	u	x	x	x	u	2.8%
Cc1ccc(/C=C2/Sc3ccc(C(=O)N4CCN(C)CC4)cc3NC2=O)cc1	23.1µM*	-3.1%	6.7%	4.9%	u	-24.7%
CC(=O)NCCn1c(SCc2ccccc2C)nc2ccccc2c1=O	u	-2.8%	5.2%	-8.3%	16.4µM*	-7.0%
O=C(CN(c1cccc([N+](=O)[O-])c1)S(=O)(=O)c1ccccc1)NCc1cccnc1	8.3%	0.3%	9.4%	3.4%	-15.5%	-9.0%
O=C(O)c1nc(N2CCCC2)ncc1Cl	-1.8%	-14.5%	-3.9%	5.7%	-6.0%	-3.8%
Cc1cc2nc(-c3ccccc3)c(Cc3cccc(F)c3)n2c(C)c1Br	u	x	x	x	16.4µM*	-0.7%

Assay outcomes: PubChem BioAssay, National Center for Advancing Translational Sciences (NCATS)
